Each structure is given as a SMILES string. Hit rate of the full screen: of about 310,000 compounds, about 14,000 (4.5%) showed an effect of 50% or more. Effects have a minus sign here. Only a selection was taken, and strong results are over-represented in it overall.
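Also: peak tail current of the secondary pulse compared with the same well before compound.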

For this assay, the target named is human ether-à-go-go-related gene (hERG) potassium channel (human, UniProt Q12809). The assay is described as follows: primary screen, population patch clamp on CHO cells stably expressing hERG; higher = less effect of the substance.
Sequence of human ether-à-go-go-related gene (hERG) potassium channel (Q12809 whole entry, looked up): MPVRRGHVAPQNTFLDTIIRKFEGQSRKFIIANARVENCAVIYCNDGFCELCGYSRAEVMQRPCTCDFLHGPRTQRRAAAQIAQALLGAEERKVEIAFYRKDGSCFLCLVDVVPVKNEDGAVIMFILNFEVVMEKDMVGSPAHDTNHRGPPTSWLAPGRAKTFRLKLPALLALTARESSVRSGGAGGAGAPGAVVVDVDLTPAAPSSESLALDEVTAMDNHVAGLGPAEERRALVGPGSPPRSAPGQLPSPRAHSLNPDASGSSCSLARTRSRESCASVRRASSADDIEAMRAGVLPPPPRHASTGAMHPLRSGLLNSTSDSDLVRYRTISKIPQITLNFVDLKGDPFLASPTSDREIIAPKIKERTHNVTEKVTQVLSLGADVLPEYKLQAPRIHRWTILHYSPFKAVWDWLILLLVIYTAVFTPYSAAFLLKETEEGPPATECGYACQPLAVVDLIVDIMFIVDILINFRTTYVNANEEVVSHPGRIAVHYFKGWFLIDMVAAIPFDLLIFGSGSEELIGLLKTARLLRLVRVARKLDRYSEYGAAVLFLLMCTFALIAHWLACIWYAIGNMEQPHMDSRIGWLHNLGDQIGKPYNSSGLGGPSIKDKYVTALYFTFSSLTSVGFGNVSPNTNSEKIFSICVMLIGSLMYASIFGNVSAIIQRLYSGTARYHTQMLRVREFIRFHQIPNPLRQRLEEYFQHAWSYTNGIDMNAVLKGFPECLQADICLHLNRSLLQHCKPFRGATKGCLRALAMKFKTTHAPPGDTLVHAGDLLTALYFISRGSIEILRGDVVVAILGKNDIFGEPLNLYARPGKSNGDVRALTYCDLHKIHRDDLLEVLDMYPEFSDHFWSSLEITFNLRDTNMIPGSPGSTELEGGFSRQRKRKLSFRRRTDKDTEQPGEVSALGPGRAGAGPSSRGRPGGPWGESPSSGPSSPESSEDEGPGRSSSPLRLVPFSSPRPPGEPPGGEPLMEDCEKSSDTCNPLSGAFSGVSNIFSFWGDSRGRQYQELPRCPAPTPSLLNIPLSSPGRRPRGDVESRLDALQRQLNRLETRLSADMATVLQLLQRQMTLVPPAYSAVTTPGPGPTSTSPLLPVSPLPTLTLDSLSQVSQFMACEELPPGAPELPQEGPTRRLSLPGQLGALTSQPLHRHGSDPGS
With `CCOc1ccc(-c2nc(N)ncc2Oc2ccc(OC)cc2)c(O)c1`, the “hERG current change (%, negative = inhibition) at 10uM” value stood at -2.1%.
For `CC(C)(C)OC(=O)COc1cc(OCC(=O)OC(C)(C)C)c2c(=O)cc(-c3ccccc3)oc2c1` the value was -15%; for `COc1ccc(CNc2nc3ccccc3n2C(C)C)cc1`, -18.7%; for `CCn1c(N2CCN(C(=S)Nc3ccc(OC)cc3)CC2)nc2ccccc21`, -68.3%.
Turning to `Cc1ccc(C)c(N/C(N)=N/c2nc(C)cc(C)n2)c1`, the “hERG current change (%, negative = inhibition) at 10uM” value is -34.2%.
In the case of `CCc1c(C)nc2ncnn2c1N1CCC(C(=O)Nc2ccccc2)CC1`, the “hERG current change (%, negative = inhibition) at 10uM” value amounted to -44.4%.
Turning to `CCOC(=O)C1(CCCc2ccccc2)CCN(C(=O)c2cnn(CC)c2)CC1`, the “hERG current change (%, negative = inhibition) at 10uM” value is -64.2%.
In the case of `CCc1cc2cc(C)cc(C)c2nc1SCC(=O)N1CCN(C(=O)c2ccco2)CC1`, the “hERG current change (%, negative = inhibition) at 10uM” value is recorded as -16.2%.
For `Cl.O=C(CN1CCCCC1)c1ccc2c(c1)OCO2` the value was -4.7%; for `O=C1OCCC1Sc1nnc(-c2ccccc2Cl)n1Cc1ccccc1` (stereo not drawn), 2.19%.
For `CCCCCC1CC(CC(=O)NC(=S)Nc2ccc([N+](=O)[O-])cc2)C(=O)O1` (stereo not drawn) the value was -0.0907%; for `c1ccc(C2=Nn3c(nnc3-c3cc(-c4ccccc4)n[nH]3)SC2)cc1`, 6.46%; for `Cc1ccc(S(=O)(=O)NNC(=O)c2ccc3ccccc3n2)cc1`, 3.47%.
Consider `Cc1oc(-c2ccc(Cl)cc2)nc1CN1CCC(C(=O)NCCCN2CCOCC2)CC1`, for which the “hERG current change (%, negative = inhibition) at 10uM” value is -26.5%.
For `COc1ccccc1CNC(=O)C1=C(C)C(=O)OC12CCC(C)CC2` (stereo not drawn) the value was -2.21%; for `CCN(CC(=O)NC(C)(C)C)C(=O)C(c1ccccc1)c1ccccc1`, 23.5%; for `COc1ccc(N2CCN(C(=O)c3cn(Cc4ccccc4)nc3-c3cccnc3)CC2)cc1`, -33.3%.
For `O=C(c1cccc(S(=O)(=O)N2CCOCC2)c1)N(Cc1ccco1)Cc1cccs1` the value was -68.5%; for `Cl.OCCN1CCN(CC(O)COCCOc2ccc(Br)cc2)CC1` (stereo not drawn), -20.2%; for `CCCC(=O)N1CCN(c2nc3ccc(CC)cc3s2)CC1`, -23.4%.
For `O=Cc1ccc(OCCCOc2cccc3cccnc23)cc1` the value was -54.3%; for `CC(=O)Cc1nsc(NC(=O)c2cccc(F)c2)n1`, 12.5%.
In the case of `Cc1ccc(N2CCOCC2)c2c1C(=O)c1ccccc1C2=O`, the “hERG current change (%, negative = inhibition) at 10uM” value is -19.1%.
Take `COc1ccc(-n2ncc3c2CC(C)(C)CC3NC(=O)c2c(C)cc(=O)oc2C)cc1` (stereo not drawn): the “hERG current change (%, negative = inhibition) at 10uM” value was -51.1%.
For `O=C(c1ccc(Br)o1)N1CCN(c2ccc(F)cc2)CC1` the value was -45.6%; for `O=C(NC(=S)N1CCN(c2ccc([N+](=O)[O-])cc2)CC1)c1ccco1`, -61.2%; for `OCCNc1ncnc2c1c(-c1ccccc1)c(-c1ccccc1)n2Cc1ccco1`, -44.9%.
For `COC(=O)c1ccc(CC(=O)c2c(C)cc(O)cc2O)o1` the value was 0.801%; for `CCOc1ccc(NC(=O)CN(C)C(=O)c2ccc(N3CCCCC3)c([N+](=O)[O-])c2)cc1OCC`, -57.6%.
`Cl.O=C(CN1C2=NCCN2c2ccccc21)c1ccco1`: the “hERG current change (%, negative = inhibition) at 10uM” value was -20.7%.

Source of the values: PMC4336329 (PLoS ONE, 2015).
